# Data as given in the supplement of paper PMC10849652.
# The full data set covers some 7,900 targets. This sample favours those with a hit. About 0.6% of all pairs of compound and target were hits. Values without a mark were called inactive.
# Key:
# Test in all cases: log2 fold change, soluble protein after heating vs DMSO (PISA); higher = thermal stabilisation; K562 cells, 10 uM, 30 min; active = over 0.2 and 3.5 SD of the protein, either way, in both replicates (recomputed)
# [1] = compound: CN1CCN(CCOc2cc(OC3CCOCC3)c3c(Nc4c(Cl)ccc5c4OCO5)ncnc3c2)CC1 [saracatinib]
# In short: (§1)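 Soluble protein was defined as the supernatant after 21,000xg for 90 min. It came from K562 cells at 2×10^6 cells/mL given 10 μM compound for 30 min, heated in aliquots for 3 min across 48°C-58°C, pooled, and extracted in PBS with 0.5% NP-40 at 4°C, and was quantified by TMTpro 16plex LC-MS/MS with equalised channel sums. Thermal stability against control samples, from duplicates, is reported as log2 fold change.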
# [2] = compound: CN1CCN(c2nc(C3=C(c4c[nH]c5ccccc45)C(=O)NC3=O)c3ccccc3n2)CC1 [sotrastaurin]
# In short: as §1
# [3] = compound: CN1CC[C@H](c2c(O)cc(O)c3c(=O)cc(-c4ccccc4Cl)oc23)[C@H](O)C1 [alvocidib]
# In short: as §1
# [4] = compound: CN1CCc2c(c3ccccc3n2Cc2ccc(C(=O)NO)cc2)C1 [Tubastatin A]
# In short: as §1
# [5] = compound: CNC(=O)C1=CC=CC=C1NC2=NC(=NC=C2Cl)NC3=C(C=C(C=C3)N4CCOCC4)OC
# In short: as §1
# [6] = compound: CNC(=O)c1ccc(Nc2ncc(C(F)(F)F)c(NCc3nccnc3N(C)S(C)(=O)=O)n2)cc1 [defactinib]
# In short: as §1
# [7] = compound: CNCc1ccc(-c2[nH]c3cc(F)cc4c3c2CCNC4=O)cc1 [rucaparib]
# In short: as §1
# [8] = compound: CNc1nc(-c2ccc3c(N)n[nH]c3c2)cc(N2C[C@@H](C(=O)NC3CCCCC3)CC[C@H]2C)n1
# In short: as §1
# [9] = compound: COC(=O)N[C@@H](C)CNc1nccc(-c2cn(C(C)C)nc2-c2cc(Cl)cc(NS(C)(=O)=O)c2F)n1 [encorafenib]
# In short: as §1
# [10] = compound: COC(=O)[C@H](CCSC)NC(=O)C1=C(C=C(C=C1)NC[C@H](CS)N)C2=CC=CC=C2
# In short: as §1
# UniProt O00471, sequence (O00471 whole entry, looked up): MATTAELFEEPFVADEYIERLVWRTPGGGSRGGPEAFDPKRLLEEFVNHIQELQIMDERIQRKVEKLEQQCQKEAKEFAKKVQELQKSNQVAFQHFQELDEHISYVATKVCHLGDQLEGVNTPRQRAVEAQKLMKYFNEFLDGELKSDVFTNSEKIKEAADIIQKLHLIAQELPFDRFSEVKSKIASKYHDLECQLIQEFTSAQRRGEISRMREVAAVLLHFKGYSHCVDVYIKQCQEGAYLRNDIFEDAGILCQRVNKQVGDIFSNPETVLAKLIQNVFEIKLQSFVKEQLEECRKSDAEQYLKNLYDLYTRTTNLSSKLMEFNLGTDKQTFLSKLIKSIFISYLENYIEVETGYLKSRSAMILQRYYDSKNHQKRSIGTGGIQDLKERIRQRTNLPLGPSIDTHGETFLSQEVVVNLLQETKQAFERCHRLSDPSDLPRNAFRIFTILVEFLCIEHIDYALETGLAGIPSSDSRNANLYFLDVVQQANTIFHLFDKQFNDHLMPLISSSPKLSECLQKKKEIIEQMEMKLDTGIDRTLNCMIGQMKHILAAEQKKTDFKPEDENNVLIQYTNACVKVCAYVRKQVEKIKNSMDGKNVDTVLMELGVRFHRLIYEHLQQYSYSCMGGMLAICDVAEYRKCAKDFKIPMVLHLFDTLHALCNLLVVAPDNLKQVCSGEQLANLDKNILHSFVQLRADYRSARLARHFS
# UniProt O75911, sequence (O75911 whole entry, looked up): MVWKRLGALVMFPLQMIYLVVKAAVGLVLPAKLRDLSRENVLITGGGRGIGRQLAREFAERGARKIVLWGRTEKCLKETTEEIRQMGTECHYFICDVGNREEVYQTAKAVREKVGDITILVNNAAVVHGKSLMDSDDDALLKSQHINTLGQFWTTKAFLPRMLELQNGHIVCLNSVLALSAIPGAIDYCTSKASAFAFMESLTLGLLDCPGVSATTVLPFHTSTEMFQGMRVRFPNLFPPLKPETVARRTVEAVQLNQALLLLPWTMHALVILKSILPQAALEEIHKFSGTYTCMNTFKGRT
# UniProt Q8TCE6, sequence (Q8TCE6 whole entry, looked up): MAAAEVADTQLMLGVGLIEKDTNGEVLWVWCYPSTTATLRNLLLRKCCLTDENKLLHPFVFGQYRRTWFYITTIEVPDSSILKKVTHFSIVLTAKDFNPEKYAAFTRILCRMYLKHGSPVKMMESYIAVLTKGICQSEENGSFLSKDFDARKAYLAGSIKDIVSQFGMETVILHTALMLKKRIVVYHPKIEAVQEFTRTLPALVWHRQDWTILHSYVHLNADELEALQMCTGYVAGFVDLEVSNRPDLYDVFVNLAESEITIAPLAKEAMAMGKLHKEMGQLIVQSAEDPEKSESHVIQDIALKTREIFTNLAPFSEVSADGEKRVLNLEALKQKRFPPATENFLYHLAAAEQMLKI
# UniProt Q16850, sequence (Q16850 whole entry, looked up): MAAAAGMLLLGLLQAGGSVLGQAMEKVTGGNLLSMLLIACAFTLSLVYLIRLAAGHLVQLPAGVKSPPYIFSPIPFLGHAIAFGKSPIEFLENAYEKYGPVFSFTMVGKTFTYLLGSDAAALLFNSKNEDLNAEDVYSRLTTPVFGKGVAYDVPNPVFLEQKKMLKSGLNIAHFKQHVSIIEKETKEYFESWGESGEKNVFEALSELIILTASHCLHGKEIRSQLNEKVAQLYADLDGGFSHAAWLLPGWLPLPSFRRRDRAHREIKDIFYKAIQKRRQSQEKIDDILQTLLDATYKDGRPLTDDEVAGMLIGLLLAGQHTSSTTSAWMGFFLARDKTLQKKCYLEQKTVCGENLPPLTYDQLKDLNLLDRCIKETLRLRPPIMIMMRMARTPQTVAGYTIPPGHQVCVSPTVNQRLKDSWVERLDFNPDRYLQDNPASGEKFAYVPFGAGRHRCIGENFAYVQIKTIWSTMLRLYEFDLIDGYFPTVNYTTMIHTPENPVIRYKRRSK
# UniProt Q9NX74, sequence (Q9NX74 whole entry, looked up): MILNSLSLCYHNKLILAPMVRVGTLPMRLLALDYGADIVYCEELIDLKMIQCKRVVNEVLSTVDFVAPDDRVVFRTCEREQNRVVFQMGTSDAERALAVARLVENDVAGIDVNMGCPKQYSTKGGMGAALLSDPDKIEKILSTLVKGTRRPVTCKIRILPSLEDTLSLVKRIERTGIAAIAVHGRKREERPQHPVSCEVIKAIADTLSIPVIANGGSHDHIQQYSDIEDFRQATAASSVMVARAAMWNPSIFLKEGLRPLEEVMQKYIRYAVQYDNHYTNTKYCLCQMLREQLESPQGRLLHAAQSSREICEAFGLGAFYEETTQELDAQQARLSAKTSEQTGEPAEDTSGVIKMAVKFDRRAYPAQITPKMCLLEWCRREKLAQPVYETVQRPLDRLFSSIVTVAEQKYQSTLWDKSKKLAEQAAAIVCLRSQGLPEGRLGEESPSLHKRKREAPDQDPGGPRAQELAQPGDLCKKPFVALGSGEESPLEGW
# UniProt Q8NBA8, sequence (Q8NBA8 whole entry, looked up): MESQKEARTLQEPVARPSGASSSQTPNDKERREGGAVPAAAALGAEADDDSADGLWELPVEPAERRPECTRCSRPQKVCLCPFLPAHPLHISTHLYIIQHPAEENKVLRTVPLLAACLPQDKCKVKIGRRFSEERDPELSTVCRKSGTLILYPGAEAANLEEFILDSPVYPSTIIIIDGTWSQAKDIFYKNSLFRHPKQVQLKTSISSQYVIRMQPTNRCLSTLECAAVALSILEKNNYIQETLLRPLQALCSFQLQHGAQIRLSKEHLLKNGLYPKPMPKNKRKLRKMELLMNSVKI
# UniProt O60888, sequence (O60888 whole entry, looked up): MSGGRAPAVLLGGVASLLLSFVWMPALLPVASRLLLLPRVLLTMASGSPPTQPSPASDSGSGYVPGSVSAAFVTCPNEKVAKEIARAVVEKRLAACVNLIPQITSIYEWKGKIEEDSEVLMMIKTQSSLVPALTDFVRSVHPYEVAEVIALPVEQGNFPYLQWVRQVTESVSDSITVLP
# UniProt Q99615, sequence (Q99615 whole entry, looked up): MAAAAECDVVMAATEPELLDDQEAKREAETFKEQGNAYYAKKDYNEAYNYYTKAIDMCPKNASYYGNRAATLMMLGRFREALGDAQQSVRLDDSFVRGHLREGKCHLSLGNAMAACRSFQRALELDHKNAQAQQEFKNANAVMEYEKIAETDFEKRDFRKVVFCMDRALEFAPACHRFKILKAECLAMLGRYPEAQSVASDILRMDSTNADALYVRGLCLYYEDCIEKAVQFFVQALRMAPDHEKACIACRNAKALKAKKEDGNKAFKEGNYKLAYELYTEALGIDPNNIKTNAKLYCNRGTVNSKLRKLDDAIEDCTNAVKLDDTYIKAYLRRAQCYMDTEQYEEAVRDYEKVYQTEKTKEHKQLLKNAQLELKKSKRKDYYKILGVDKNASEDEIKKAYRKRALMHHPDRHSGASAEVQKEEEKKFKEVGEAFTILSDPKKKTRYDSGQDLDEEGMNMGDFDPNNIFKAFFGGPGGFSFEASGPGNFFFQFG
# UniProt Q9HBU6, sequence (Q9HBU6 whole entry, looked up): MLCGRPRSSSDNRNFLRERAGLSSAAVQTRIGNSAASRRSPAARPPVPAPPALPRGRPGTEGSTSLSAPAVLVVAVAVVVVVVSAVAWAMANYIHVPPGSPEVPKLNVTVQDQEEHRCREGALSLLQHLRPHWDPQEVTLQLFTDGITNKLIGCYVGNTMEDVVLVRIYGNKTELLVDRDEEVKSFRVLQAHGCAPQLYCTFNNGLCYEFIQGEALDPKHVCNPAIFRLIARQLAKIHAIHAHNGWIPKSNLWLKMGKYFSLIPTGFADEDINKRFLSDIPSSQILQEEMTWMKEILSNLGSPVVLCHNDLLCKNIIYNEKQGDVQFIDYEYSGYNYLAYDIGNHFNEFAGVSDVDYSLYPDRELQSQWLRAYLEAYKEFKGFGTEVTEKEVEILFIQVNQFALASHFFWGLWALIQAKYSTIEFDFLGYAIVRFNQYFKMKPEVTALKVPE
# UniProt Q9NXF7, sequence (Q9NXF7 whole entry, looked up): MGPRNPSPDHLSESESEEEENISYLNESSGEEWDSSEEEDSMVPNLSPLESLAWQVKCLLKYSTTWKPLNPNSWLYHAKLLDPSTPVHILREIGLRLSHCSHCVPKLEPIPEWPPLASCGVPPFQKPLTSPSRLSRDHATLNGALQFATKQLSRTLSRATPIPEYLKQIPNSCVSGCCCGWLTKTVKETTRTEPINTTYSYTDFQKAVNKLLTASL
# UniProt P26641, sequence (P26641 whole entry, looked up): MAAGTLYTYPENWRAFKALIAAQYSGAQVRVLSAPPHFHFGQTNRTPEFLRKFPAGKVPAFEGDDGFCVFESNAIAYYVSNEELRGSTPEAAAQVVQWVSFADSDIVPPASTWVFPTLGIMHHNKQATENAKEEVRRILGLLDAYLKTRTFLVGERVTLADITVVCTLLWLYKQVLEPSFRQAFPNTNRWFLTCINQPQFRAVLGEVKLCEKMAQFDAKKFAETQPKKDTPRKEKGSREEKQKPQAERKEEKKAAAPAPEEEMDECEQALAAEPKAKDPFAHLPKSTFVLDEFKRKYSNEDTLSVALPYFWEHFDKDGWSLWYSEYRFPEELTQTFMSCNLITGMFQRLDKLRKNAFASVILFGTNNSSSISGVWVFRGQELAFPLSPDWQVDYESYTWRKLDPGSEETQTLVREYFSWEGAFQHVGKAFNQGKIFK
# UniProt Q99848, sequence (Q99848 whole entry, looked up): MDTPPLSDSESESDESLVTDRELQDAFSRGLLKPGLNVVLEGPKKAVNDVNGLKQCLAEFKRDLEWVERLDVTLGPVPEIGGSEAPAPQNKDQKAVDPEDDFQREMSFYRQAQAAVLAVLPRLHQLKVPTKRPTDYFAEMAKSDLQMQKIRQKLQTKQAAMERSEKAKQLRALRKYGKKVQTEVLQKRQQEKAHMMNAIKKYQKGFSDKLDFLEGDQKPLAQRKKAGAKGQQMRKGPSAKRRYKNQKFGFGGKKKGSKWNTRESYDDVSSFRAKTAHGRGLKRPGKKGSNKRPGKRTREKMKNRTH
# UniProt Q9H773, sequence (Q9H773 whole entry, looked up): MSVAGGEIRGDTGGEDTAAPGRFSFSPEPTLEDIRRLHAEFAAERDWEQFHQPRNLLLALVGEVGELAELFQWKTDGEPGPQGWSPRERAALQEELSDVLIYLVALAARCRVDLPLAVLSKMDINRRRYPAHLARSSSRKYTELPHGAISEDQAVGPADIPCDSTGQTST
Target,log2 fold change [1],log2 fold change [2],log2 fold change [3],log2 fold change [4],log2 fold change [5],log2 fold change [6],log2 fold change [7],log2 fold change [8],log2 fold change [9],log2 fold change [10]
DUS3L (UniProt Q96G46),0.02,-0.155,-0.037,-0.028,0.022,-0.148,0.204,-0.033,0.016,0.003
EXOC5 (UniProt O00471),-0.043,-0.209,-0.008,0.015,0.042,-0.064,0.091,-0.06,0.083,-0.071
DCTPP1 (UniProt Q9H773),0.012,0.031,-0.033,0.031,-0.075,-0.008,-0.011,-0.022,-0.072,0.002
DENND10 (UniProt Q8TCE6),0.035,0.015,0,0.007,-0.039,-0.058,-0.065,-0.035,0.008,-0.048
FAM117A (UniProt Q9C073),-0.019,0.009,-0.077,0.058,-0.268 (active),-0.141,-0.079,0.083,-0.023,0.009
DHRS3 (UniProt O75911),-0.022,-0.008,0.001,-0.042,0.044,0.077,-0.04,-0.016,0.004,0.027
DTWD2 (UniProt Q8NBA8),-0.032,-0.228,0.059,-0.029,0.111,-0.022,0.05,0.04,0.002,-0.032
DPYSL2 (UniProt Q16555),0.127,0.062,-0.089,-0.003,-0.066,0.02,0.015,-0.032,-0.054,-0.009
EEA1 (UniProt Q15075),0.07,0.013,0.013,-0.014,-0.014,-0.033,-0.035,-0.026,-0.047,0.007
EBNA1BP2 (UniProt Q99848),-0.081,-0.138,0.165,0.34,-0.047,0.512,0.23,0.142,0.13,0.086
DTNBP1 (UniProt Q96EV8),-0.072,0.026,-0.041,0.023,0,-0.054,-0.015,0.005,0.014,0.054
DOHH (UniProt Q9BU89),-0.035,0.196,0.147,-0.121,-0.076,-0.152,-0.002,-0.064,-0.074,0.037
CTSA (UniProt P10619),0.056,0.089,0.04,-0.015,0.06,0.022,-0.041,0.002,0.057,0.065
DAXX (UniProt Q9UER7),-0.001,-0.078,0,0.122,-0.142,0.005,0.048,0.018,-0.097,0.109
EOGT (UniProt Q5NDL2),-0.012,0.052,-0.02,0.025,0,0.031,0.014,-0.158,0.042,-0.032
DCAF13 (UniProt Q9NV06),-0.027,0.001,0.214,0.094,0.074,0.165,0.19,0.045,0.07,0.029
"EED, A0A5F9ZI63",0.008,-0.065,0.037,-0.041,-0.057,-0.04,0.125,-0.052,0.025,-0.05
DCAF6 isoform 3 (UniProt Q58WW2),0.093,0.001,0.001,-0.05,-0.027,-0.012,-0.028,-0.051,0,0.034
DDOST (UniProt P39656),-0.015,-0.03,0.013,0.021,0.008,0.042,-0.029,-0.005,0.059,-0.002
ELOVL1 (UniProt Q9BW60),0.015,0.037,-0.011,-0.015,-0.223,-0.029,0.05,0.017,-0.011,0
EXOC6 (UniProt Q8TAG9),-0.02,-0.153,-0.151,0.042,0.075,-0.061,0.025,-0.015,0.013,0.009
DUS2 (UniProt Q9NX74),0.112,-0.098,-0.041,0.041,-0.048,-0.093,0.042,-0.113,0.09,-0.02
DCAF16 (UniProt Q9NXF7),-0.052,-0.036,-0.082,-0.006,0.084,-0.054,0.033,-0.05,0.004,-0.041
CYP51A1 (UniProt Q16850),-0.072,-0.029,0.027,-0.024,0.065,0,0.162,0.212,0.029,-0.135
EEF1B2 (UniProt P24534),-0.091,-0.061,-0.009,0.017,0.06,-0.064,0.041,-0.013,0.07,-0.046
CUTA isoform 2 (UniProt O60888),0.202,0.097,-0.158,0.049,0.003,-0.027,-0.035,0.034,-0.002,0.122
EFCAB14 (UniProt O75071),-0.164,0.083,0.016,-0.029,-0.03,0.093,-0.059,0.031,0.044,-0.086
EEF1G isoform 2 (UniProt P26641),-0.012,-0.041,-0.044,-0.008,0.075,-0.051,0.045,0.02,0.076,-0.047
ETNK1 (UniProt Q9HBU6),-0.037,-0.045,-0.028,0.092,0.053,-0.001,0.295 (active),-0.039,-0.007,-0.027
DNAJC7 (UniProt Q99615),0.001,-0.05,-0.069,0.002,0.034,-0.072,-0.016,0.056,0.045,-0.003
